Source: PubChem (National Center for Advancing Translational Sciences (NCATS))
TDP1 block – inhibitors of human tyrosyl-DNA phosphodiesterase TDP1. recombinant TDP1, AlphaScreen DNA substrate cleavage. Potency, µM (series often up to 130 µM), for inactives: top-dose activity change, negative = inhibition, most hits filed as inhibitors. 350,000 compounds, 0.28% hits; also: % is scaled to controls: 0 for no effect and ±100 for the full control effect; nearly all actives have a fitted effect of over 40% in size
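Compounds were preincubated with Tdp1 (1 nM final) for 15 min at room temperature before substrate (15 nM final) started a 5 min reaction; beads (10 ug/ml final) were then added for 10 min before AlphaScreen detection.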
TDP1 cell CPT – growth inhibition of DT40 Tdp1-/-;hTDP1 cells with camptothecin (screen for TDP1 inhibitors) | Potency, µM (titrated, usually from 46.2 µM), inactives show top-dose activity change, negative = growth inhibition, most hits filed as inhibitors | AID 686979 | 420,000 compounds, 12% hits | chicken DT40 Tdp1-/-;hTDP1 cells + 20 nM CPT, ATP luminescence, 48 h; also: % is scaled to controls: 0 for no effect and ±100 for the full control effect; nearly all actives have a fitted effect of over 55% in size
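Chicken DT40 Tdp1-/- cells complemented with human TDP1, 400 cells/well, exposed to compounds plus 20 nM camptothecin for at least 48 h at 37 C; viability read as ATP content by CellTiter-Glo luminescence.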
DT40 TDP1 no CPT – qHTS for Inhibitors of human tyrosyl-DNA phosphodiesterase 1 (TDP1): qHTS in cells in absence of CPT. DT40 Tdp1-/- hTDP1 cells, no CPT, ATP luminescence, 48 h. 420,000 compounds, 15% hits. AID 686978, 2013. Potency, µM (doses to about 46.2 µM), for inactives: top-dose activity change, negative = growth inhibition, actives largely listed as inhibitors; also: % is scaled to controls: 0 for no effect and ±100 for the full control effect; nearly all actives have a fitted effect of over 55% in size
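Cells were dispensed at 400 per well, compounds added by pin tool, plates incubated ≥48 hr at 37 °C, then CellTiter-Glo added for 30 min at room temperature before luminescence reading. Line: DT40 Tdp1-/- complemented with hTDP1; camptothecin omitted.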
ClpP mod – qHTS Assay for Activators of ClpP; 340,000 compounds, 1.9% hits; ATP-dependent Clp protease proteolytic subunit (Bacillus subtilis (strain 168)), P80244; purified B. subtilis ClpP, FRET peptide cleavage, 20 min; Potency, µM (series often up to 57.5 µM), for the others: top-dose activity change, negative = active; active = well fitted falling curve with a large enough effect; inconclusive = small, poorly fitted or top-dose-only effect; inactive = no such curve, though single readings can be large or run the other way; also: the source files actives as falling curves though it sought activators and does not explain the sign; nearly all actives have a fitted effect of over 65% in size
Target sequence (P80244 whole entry, looked up): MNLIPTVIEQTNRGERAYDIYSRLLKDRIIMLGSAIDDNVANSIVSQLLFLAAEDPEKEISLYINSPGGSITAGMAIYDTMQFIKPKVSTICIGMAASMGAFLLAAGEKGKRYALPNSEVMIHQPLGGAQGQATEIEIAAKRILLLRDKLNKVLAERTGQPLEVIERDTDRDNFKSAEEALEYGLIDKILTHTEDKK
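Buffer: 100 mM Tris/HCl pH8, 100 mM KCl, 0.05% low protease BSA, 2.5% glycerol, 0.01% Tween-20. ClpP 10 microg/mL final; 20 min RT; delta FRET normalized to ADEP and DMSO controls.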
The depositor's hits bear a star; ? = inconclusive; · = no result given; [ ] = remark or other dose. Only some compounds are listed: those with a hit (about 17% of all), similar ones and a draw of the others. Unless noted, calls follow the shape of the dose curve; as a rule, active = well fitted curve in the direction sought with a large enough effect; inconclusive = small, poorly fitted or top-dose-only effect, or another doubt; inactive = no such curve, though single readings can be large; an effect the other way counts as inactive or inconclusive. Potency is read from the fitted curve at half-maximal effect.

SMILES	TDP1 block	TDP1 cell CPT	DT40 TDP1 no CPT	ClpP mod
O=C(NC1CCCC1)c1cccc2c1C(=O)c1ccc(Cl)cc1S2(=O)=O	0.1%	-4.2%	-20.2%	-1.0%
Cc1ccccc1-c1cc2nc(OCC3CCCO3)n(C)c(=O)c2s1 (configuration not stated)	·	?	?	-8.9%
N[C@H](Cc1cc(I)c(Oc2cc(I)c(O)c(I)c2)c(I)c1)C(=O)O	5.7%[56.1 µM]	·	·	·
CCCS(=O)(=O)Nc1cc2c(cc1NCc1ccccc1)n(C)c(=O)n2C	-2.5%	9.2µM*	?	4.2%
COc1ccc(OC)c(Cc2nnc(CCC(=O)NCc3ccsc3)o2)c1	-5.1%	-6.4%	-21.5%	·
CCCc1cc(N2CCN(c3cc(Cl)ccc3C)CC2)n2cnnc2n1	7.0%	13µM*	5.17µM*	0.4%
NS(=O)(=O)c1cccc(NC(=O)COC(=O)/C(=C/c2cccs2)c2cccs2)c1	8.2%	?	23.1µM*	0.9%
CSC(=N)N	-8.0%[56.1 µM]	11.3%	0.6%	·
CN1C(C(=O)c2ccccc2)=C(NC(=O)c2ccc(F)cc2)c2ccccc2S1(=O)=O	·	?	?	-3.7%
Cc1ccccc1N1CC(C(=O)Nc2ccc(S(=O)(=O)N3CCCCC3)cc2)CC1=O (configuration not stated)	2.6%	?	16.4µM*	0.6%
O=C(COc1ccc2c(c1)OCO2)Nc1cccc(F)c1	1.6%[0.0935 µM]	3.3%	-14.7%	·
CN1CCCCCC1C(=O)N1CCC(N2CCC(C(=O)N3CCOCC3)CC2)CC1 (configuration not stated)	·	22.4%	-11.6%	·
Clc1ccc(C2=CSC3=NCCN23)c(Cl)c1	·	3.6%	-10.2%	·
CN1C(C(=O)c2ccccc2)=C(NC(=O)c2ccccc2Br)c2ccccc2S1(=O)=O	6.1%	11.6µM*	6.51µM*	1.0%
O=C(NCC1CCCO1)c1c[nH]c2ccc(S(=O)(=O)Nc3ccc(F)cc3F)cc2c1=O (configuration not stated)	·	-14.9%	-1.7%	-23.7%
O=C(CCn1cccn1)N1CCCC(N2CCN(c3cccc(Cl)c3)CC2)C1 (configuration not stated)	4.3%	1.2%	-17.7%	-4.8%
CCOC(=O)C1(C#N)Cc2ccccc2C1	·	8.4%	7.3%	-1.4%
CC(=O)Nc1ccccc1-c1nc2cc(C#N)c(C#N)cc2[nH]c1=O	·	20.6µM*	20.6µM*	-28.0%
CC(NC(=O)c1ccccc1Br)C1CC2CCC1C2 (configuration not stated)	·	-7.6%	-7.8%	·
O=C(NCc1ccc(F)cc1)c1cc(-c2ccc(Cl)cc2)n[nH]1	-5.6%	7.31µM*	8.2µM*	0.2%
CCC(C)(C)n1nnnc1C(c1ccccc1)N1CCc2ccccc2C1 (configuration not stated)	-1.0%	?	23.1µM*	-0.9%
COc1ccc(-n2c(CCC(=O)O)ccc2-c2ccc(F)cc2)c(OC)c1	·	1.8%	-0.9%	-12.6%
FC(F)(F)c1ccc(-c2noc(-c3ccccc3Br)n2)cc1	5.2%	16.4µM*	?	0.7%
Cc1cc(NC(=O)c2cc(-c3ccccn3)nc3c(Cl)cccc23)no1	-0.4%	-17.8%	-13.8%	-1.7%
COc1ccc2[nH]c3c(c2c1)CCN1C(=O)C(CC(=O)NCCC2=CCCCC2)C[C@H](C(=O)N2CCCCC2)[C@@]31C (some centres not stated)	7.9%[56.1 µM]	23.1µM*	18.4µM*	-10.9%
Cc1ccc(S(=O)(=O)N2CCN(S(=O)(=O)c3ccccc3Br)CC2)cc1	-0.3%[56.1 µM]	?	-26.8%	3.1%
COc1ccc(S(=O)(=O)N2CCCCC2C)cc1 (configuration not stated)	0.8%	-26.9%	-13.1%	1.1%
CCOC(=O)N1CCc2c(sc3c2c(=O)n(Cc2ccccc2)c(=O)n3Cc2cccc(C)c2)C1	3.8%	13µM*	13µM*	-1.5%
